Experimental findings from ChEMBL document CHEMBL5308504, “Tm Shift (DSF) assay results for EUbOPEN Chemogenomics Library” (2023) are described below.

The structures appear in SMILES notation.

Common to all, as to settings: Compound concentration 20.0 uM, Protein concentration 2.0 uM, Result type QC Liability
For experiment [1], the target named is Tyrosine-protein kinase ABL1 (Homo sapiens) (UniProt P00519).
For experiment [2], the target named is Cyclin-dependent kinase 2 (Homo sapiens) (UniProt P24941).
In experiment [3] the target is Casein kinase I isoform delta (Homo sapiens) (UniProt P48730).
Chain of Casein kinase I isoform delta (Homo sapiens) (P48730 whole entry, looked up, canonical isoform): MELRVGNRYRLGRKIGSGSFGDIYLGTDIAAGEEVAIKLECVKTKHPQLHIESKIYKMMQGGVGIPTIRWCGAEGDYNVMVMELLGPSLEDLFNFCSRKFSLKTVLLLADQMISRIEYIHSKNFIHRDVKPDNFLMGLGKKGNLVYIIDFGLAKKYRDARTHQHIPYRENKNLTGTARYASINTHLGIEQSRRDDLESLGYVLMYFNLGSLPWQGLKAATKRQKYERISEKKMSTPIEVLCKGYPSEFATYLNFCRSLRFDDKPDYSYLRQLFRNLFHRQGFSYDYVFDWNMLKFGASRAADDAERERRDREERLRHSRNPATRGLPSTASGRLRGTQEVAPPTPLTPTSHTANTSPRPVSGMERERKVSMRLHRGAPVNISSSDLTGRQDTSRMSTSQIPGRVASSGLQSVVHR
Experiment [4] has as its target Glycogen synthase kinase-3 beta (Homo sapiens) (UniProt P49841).
The target of experiment [5] is Mitogen-activated protein kinase 1 (Homo sapiens) (UniProt P28482).
Chain of Mitogen-activated protein kinase 1 (Homo sapiens) (P28482 whole entry): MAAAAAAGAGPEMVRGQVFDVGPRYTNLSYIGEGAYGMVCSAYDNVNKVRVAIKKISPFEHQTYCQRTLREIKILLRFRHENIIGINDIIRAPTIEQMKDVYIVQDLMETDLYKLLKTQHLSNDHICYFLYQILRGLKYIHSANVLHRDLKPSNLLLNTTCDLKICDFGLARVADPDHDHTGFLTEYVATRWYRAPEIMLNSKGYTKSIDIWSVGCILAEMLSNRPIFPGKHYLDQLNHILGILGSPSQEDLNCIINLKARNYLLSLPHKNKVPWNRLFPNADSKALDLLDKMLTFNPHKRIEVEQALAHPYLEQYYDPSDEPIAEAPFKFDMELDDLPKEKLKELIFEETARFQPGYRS
The target of experiment [6] is T1, Aurora kinase A (Homo sapiens) (UniProt O14965).
T1 sequence (whole entry): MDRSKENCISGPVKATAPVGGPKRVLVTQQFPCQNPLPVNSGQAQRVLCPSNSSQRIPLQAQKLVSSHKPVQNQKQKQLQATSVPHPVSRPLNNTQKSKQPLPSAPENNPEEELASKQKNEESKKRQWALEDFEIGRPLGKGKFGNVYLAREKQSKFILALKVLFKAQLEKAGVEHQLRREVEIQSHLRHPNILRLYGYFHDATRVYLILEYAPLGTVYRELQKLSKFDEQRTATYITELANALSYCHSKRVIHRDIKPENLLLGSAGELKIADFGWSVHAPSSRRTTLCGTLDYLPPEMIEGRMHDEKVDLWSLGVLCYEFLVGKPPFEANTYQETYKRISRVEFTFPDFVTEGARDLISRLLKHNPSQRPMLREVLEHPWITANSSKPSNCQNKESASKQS

Chain of Tyrosine-protein kinase ABL1 (Homo sapiens) (P00519 whole entry): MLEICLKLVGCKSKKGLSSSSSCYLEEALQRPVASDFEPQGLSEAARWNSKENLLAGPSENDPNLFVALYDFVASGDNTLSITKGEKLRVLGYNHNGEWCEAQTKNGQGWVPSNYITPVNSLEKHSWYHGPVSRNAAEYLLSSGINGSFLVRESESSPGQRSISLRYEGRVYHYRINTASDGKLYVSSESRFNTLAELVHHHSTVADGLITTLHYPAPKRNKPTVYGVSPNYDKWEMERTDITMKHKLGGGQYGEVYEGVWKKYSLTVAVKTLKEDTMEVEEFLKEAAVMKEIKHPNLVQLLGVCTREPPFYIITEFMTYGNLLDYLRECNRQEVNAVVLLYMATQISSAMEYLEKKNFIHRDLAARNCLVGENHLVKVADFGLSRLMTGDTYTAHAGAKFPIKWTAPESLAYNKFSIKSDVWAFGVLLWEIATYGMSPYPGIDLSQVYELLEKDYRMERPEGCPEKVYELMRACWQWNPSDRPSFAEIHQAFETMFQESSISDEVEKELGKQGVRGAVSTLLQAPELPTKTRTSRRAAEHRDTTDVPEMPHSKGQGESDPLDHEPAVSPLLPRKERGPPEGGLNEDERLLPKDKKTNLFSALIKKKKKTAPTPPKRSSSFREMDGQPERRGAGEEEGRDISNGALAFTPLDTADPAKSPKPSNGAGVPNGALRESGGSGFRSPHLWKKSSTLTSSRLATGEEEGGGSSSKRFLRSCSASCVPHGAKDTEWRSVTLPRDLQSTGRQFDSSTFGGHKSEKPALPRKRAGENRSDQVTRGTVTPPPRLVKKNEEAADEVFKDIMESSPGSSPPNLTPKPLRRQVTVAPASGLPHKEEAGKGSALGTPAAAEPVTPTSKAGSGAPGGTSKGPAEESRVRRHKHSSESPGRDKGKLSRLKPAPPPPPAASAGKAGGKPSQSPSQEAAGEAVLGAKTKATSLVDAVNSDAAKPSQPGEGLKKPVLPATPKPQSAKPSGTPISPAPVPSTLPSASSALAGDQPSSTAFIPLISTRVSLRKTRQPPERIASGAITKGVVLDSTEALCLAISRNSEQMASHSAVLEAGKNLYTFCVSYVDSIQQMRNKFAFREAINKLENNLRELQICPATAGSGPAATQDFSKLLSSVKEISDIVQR
Chain of Glycogen synthase kinase-3 beta (Homo sapiens) (P49841 whole entry, looked up): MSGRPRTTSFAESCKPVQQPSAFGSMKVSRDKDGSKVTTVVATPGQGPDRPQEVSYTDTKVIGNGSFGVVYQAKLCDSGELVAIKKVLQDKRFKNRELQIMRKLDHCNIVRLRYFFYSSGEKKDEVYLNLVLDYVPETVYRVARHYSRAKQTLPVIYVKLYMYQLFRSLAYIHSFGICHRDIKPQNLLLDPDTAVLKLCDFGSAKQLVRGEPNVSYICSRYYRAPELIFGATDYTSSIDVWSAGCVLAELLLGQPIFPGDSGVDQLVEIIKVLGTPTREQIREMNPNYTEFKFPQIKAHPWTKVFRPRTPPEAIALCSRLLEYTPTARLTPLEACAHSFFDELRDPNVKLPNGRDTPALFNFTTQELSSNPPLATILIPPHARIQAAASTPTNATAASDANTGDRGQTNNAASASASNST

In the case of `CN(c1ccc(C(F)(F)F)cc1)S(=O)(=O)c1ccc(C(=O)Nc2nc(-c3ccccn3)cs2)cc1`, the ΔTm in experiment [1] was found to be 7.05 °C; in experiment [2] it was 10.4 °C; in experiment [3] it was 5.15 °C; in experiment [4], 13.4 °C; in experiment [5], 1.92 °C; in experiment [6], 9.24 °C.
On to `c1ccc2c(c1)SCc1c-2[nH]c2ccccc12`, for which the shift in melting temperature (ΔTm) in experiment [1] was -6.18 °C; in experiment [2], -4.12 °C; in experiment [3], -0.03 °C; in experiment [4] it was 1.83 °C; in experiment [5] it was 0.46 °C; in experiment [6], -4.16 °C.
For `Cc1cc([N+](=O)[O-])c(NS(=O)(=O)c2cccc(C(=O)O)c2)cc1-c1cccnc1`, the thermal shift (ΔTm) in experiment [1] was determined as 0.08 °C; in experiment [2] it was 0.85 °C; in experiment [3], 0.28 °C; in experiment [4], 0.02 °C; in experiment [5], 0.58 °C; in experiment [6], 0.29 °C.
As for `c1ccc(C2CCN(c3cnc4c(N5CCOCC5)nccn34)CC2)cc1`, the ΔTm in experiment [1] is 0.01 °C; in experiment [2] it was 0.19 °C; in experiment [3], 0.18 °C; in experiment [4], -0.6 °C; in experiment [5], 0.57 °C; in experiment [6], -0.14 °C.
As to `CCCNc1ccc2ncc(-c3ccncc3)n2n1`, the ΔTm in experiment [1] came to 5.22 °C; in experiment [2] it was 4.76 °C; in experiment [3] it was 5.6 °C; in experiment [4], 4.07 °C; in experiment [5], 1.16 °C; in experiment [6], 6.52 °C.
Consider `Cc1cnc(-c2cnc(NCCNc3ccc(C#N)cn3)nc2-c2ccc(Cl)cc2Cl)[nH]1`, for which the thermal shift (ΔTm) in experiment [1] was determined as 0.86 °C; in experiment [2], 1.98 °C; in experiment [3] it was 1.3 °C; in experiment [4], 14.6 °C; in experiment [5], 1.17 °C; in experiment [6], 2.09 °C.
`COc1cc(-c2nn([C@H]3CC[C@H](N4CCN(C(C)=O)CC4)CC3)c3ncnc(N)c23)ccc1NC(=O)c1cc2ccccc2n1C`: the ΔTm was 14.2 °C in experiment [1]; 1.13 °C in experiment [2]; 21 °C in experiment [3]; 0 °C in experiment [4]; 3.54 °C in experiment [5]; 8.28 °C in experiment [6].
For the compound `CC[C@H](CO)Nc1nc(Nc2cccc(-c3ccccn3)c2)c2ncn(C(C)C)c2n1`, the ΔTm in experiment [1] turned out to be 7.62 °C; in experiment [2], 4.37 °C; in experiment [3] it was 4.48 °C; in experiment [4], 1.93 °C; in experiment [5], 2.21 °C; in experiment [6] it was 4.01 °C.
Turning to `COc1cc(-c2cncc(-c3ccc(N4CCN(C(C)C)CC4)cc3)c2C)cc(F)c1C(=O)N1CCCC1`, the shift in melting temperature (ΔTm) is 0.7 °C in experiment [1]; 0.41 °C in experiment [2]; 0.26 °C in experiment [3]; -0.59 °C in experiment [4]; 0.53 °C in experiment [5]; -0.62 °C in experiment [6].
In the case of `CC(C)(C)c1cc(NC(=O)c2csc(Nc3ccc(Cl)cc3)n2)no1`, the ΔTm in experiment [1] is -0.19 °C; in experiment [2] it was 0.91 °C; in experiment [3] it was 1.05 °C; in experiment [4], -2.8 °C; in experiment [5], -3.27 °C; in experiment [6], 1.67 °C.
As to `Nc1ncnc2c1c(I)cn2[C@@H]1O[C@H](CO)[C@@H](O)[C@H]1O`, the ΔTm in experiment [1] turned out to be 2.09 °C; in experiment [2], 6.73 °C; in experiment [3], 5.26 °C; in experiment [4] it was 2.65 °C; in experiment [5], 1.65 °C; in experiment [6], 2.13 °C.
For `Cc1cc(=O)oc2cc(NC(=O)[C@H](Cc3ccc(I)cc3)NC(=O)[C@H]3N[C@@H]4CC[C@H]3C4)ccc12`, the ΔTm in experiment [1] was 0 °C; in experiment [2] it was -0.62 °C; in experiment [3], 0.37 °C; in experiment [4] it was -0.08 °C; in experiment [5], 0.09 °C; in experiment [6] it was -0.48 °C.
Consider `Cc1nc2c(cc1F)c(-c1nnc3c(n1)NC(=O)C3(C)C)nn2Cc1cccc(F)c1F`, for which the ΔTm is 0.8 °C in experiment [1]; 0.74 °C in experiment [2]; 0.12 °C in experiment [3]; -0.14 °C in experiment [4]; 0.44 °C in experiment [5]; -0.06 °C in experiment [6].
With `Fc1ccc(-c2nc(-c3c(F)cccc3F)[nH]c2-c2ccncc2)cc1`, the ΔTm was 4.45 °C in experiment [1]; 1.7 °C in experiment [2]; 6.41 °C in experiment [3]; 7.77 °C in experiment [4]; 0.52 °C in experiment [5]; -0.55 °C in experiment [6].
Turning to `Nc1c(CC(=O)O)cccc1C(=O)c1ccc(Br)cc1`, the ΔTm came out at 1.3 °C in experiment [1]; 0.36 °C in experiment [2]; 0.21 °C in experiment [3]; 0.59 °C in experiment [4]; 0.2 °C in experiment [5]; 0.08 °C in experiment [6].
With `C[C@H](NC(=O)c1cc(Cl)ccc1Oc1ccc(F)cc1)c1ccc(C(=O)O)cc1`, the ΔTm is -0.11 °C in experiment [1]; 0.27 °C in experiment [2]; -2.45 °C in experiment [3]; 0.51 °C in experiment [4]; 0.18 °C in experiment [5]; -0.14 °C in experiment [6].
Take `CNC(=O)c1nnc(NC(=O)C2CC2)cc1Nc1cccc(-c2ncn(C)n2)c1OC`: the ΔTm in experiment [1] was 3.38 °C; in experiment [2] it was 0.57 °C; in experiment [3] it was 0.11 °C; in experiment [4], 5.87 °C; in experiment [5], 0.36 °C; in experiment [6], 0.41 °C.
With `N#Cc1c(SCc2csc(-c3ccc(Cl)cc3)n2)nc(N2CCCC2)c(C#N)c1-c1ccc(OCCO)cc1`, the ΔTm in experiment [1] is -0.51 °C; in experiment [2] it was 0.34 °C; in experiment [3] it was -2.01 °C; in experiment [4] it was 0 °C; in experiment [5] it was 4.1 °C; in experiment [6], -0.18 °C.
